# B1: 47 (nucleosome)
# DNA 1: ATCCTGGAGAATCCCGGTGCCGAGGCCGCTCAATTGGTCGTAGACAGCTTCAAGGCCACTTAAACGCACGTACGCGCTGTCCCCCGCGTTTTAACCGCCAAGGGGATTACTCCCTAGTCTCCAGGCACGTGTCAGATATATACATCCTGTGAT
# DNA 2: ATCACAGGATGTATATATCTGACACGTGCCTGGAGACTAGGGAGTAATCCCCTTGGCGGTTAAAACGCGGGGGACAGCGCGTACGTGCGTTTAAGTGGCCTTGAAGCTGTCTACGACCAATTGAGCGGCCTCGGCACCGGGATTCTCCAGGAT
# modifications: reconstituted with mouse histones H2A, H2B, H3.3 and H4
# B2: 52 (nucleosome)
# DNA 1: ATCCTGGAGAATCCCGGTGCCGAGGCCGCTCAATTGGTCGTAGACAGCTCTAGCTCAAGGCCAACGCACGTACGCGCTGTCCCCCGCGTTTTAACCGCCAAGGGGATTACTCCCTAGTCTCCAGGCACGTGTCAGATATATACATCCTGTGAT
# DNA 2: ATCACAGGATGTATATATCTGACACGTGCCTGGAGACTAGGGAGTAATCCCCTTGGCGGTTAAAACGCGGGGGACAGCGCGTACGTGCGTTGGCCTTGAGCTAGAGCTGTCTACGACCAATTGAGCGGCCTCGGCACCGGGATTCTCCAGGAT
# modifications: reconstituted with mouse histones H2A, H2B, H3.3 and H4
# B3: 49 (nucleosome)
# DNA 1: ATCCTGGAGAATCCCGGTGCCGAGGCCGCTCAATTGGTCGTAGACAGCTCTTCAAGGCCATAAACGCACGTACGCGCTGTCCCCCGCGTTTTAACCGCCAAGGGGATTACTCCCTAGTCTCCAGGCACGTGTCAGATATATACATCCTGTGAT
# DNA 2: ATCACAGGATGTATATATCTGACACGTGCCTGGAGACTAGGGAGTAATCCCCTTGGCGGTTAAAACGCGGGGGACAGCGCGTACGTGCGTTTATGGCCTTGAAGAGCTGTCTACGACCAATTGAGCGGCCTCGGCACCGGGATTCTCCAGGAT
# modifications: reconstituted with mouse histones H2A, H2B, H3.3 and H4
# B4: 48 (nucleosome)
# DNA 1: ATCCTGGAGAATCCCGGTGCCGAGGCCGCTCAATTGGTCGTAGACAGCTCTCAAGGCCATTAAACGCACGTACGCGCTGTCCCCCGCGTTTTAACCGCCAAGGGGATTACTCCCTAGTCTCCAGGCACGTGTCAGATATATACATCCTGTGAT
# DNA 2: ATCACAGGATGTATATATCTGACACGTGCCTGGAGACTAGGGAGTAATCCCCTTGGCGGTTAAAACGCGGGGGACAGCGCGTACGTGCGTTTAATGGCCTTGAGAGCTGTCTACGACCAATTGAGCGGCCTCGGCACCGGGATTCTCCAGGAT
# modifications: reconstituted with mouse histones H2A, H2B, H3.3 and H4
# B5: 50 (nucleosome)
# DNA 1: ATCCTGGAGAATCCCGGTGCCGAGGCCGCTCAATTGGTCGTAGACAGCTCTATCAAGGCCAAAACGCACGTACGCGCTGTCCCCCGCGTTTTAACCGCCAAGGGGATTACTCCCTAGTCTCCAGGCACGTGTCAGATATATACATCCTGTGAT
# DNA 2: ATCACAGGATGTATATATCTGACACGTGCCTGGAGACTAGGGAGTAATCCCCTTGGCGGTTAAAACGCGGGGGACAGCGCGTACGTGCGTTTTGGCCTTGATAGAGCTGTCTACGACCAATTGAGCGGCCTCGGCACCGGGATTCTCCAGGAT
# modifications: reconstituted with mouse histones H2A, H2B, H3.3 and H4
# B6: 7 (nucleosome)
# DNA 1: ATCCTGGAGTCAAGGCCAGCCGAGGCCGCTCAATTGGTCGTAGACAGCTCTAGCACCGCTTAAACGCACGTACGCGCTGTCCCCCGCGTTTTAACCGCCAAGGGGATTACTCCCTAGTCTCCAGGCACGTGTCAGATATATACATCCTGTGAT
# DNA 2: ATCACAGGATGTATATATCTGACACGTGCCTGGAGACTAGGGAGTAATCCCCTTGGCGGTTAAAACGCGGGGGACAGCGCGTACGTGCGTTTAAGCGGTGCTAGAGCTGTCTACGACCAATTGAGCGGCCTCGGCTGGCCTTGACTCCAGGAT
# modifications: reconstituted with mouse histones H2A, H2B, H3.3 and H4
# B7: 51 (nucleosome)
# DNA 1: ATCCTGGAGAATCCCGGTGCCGAGGCCGCTCAATTGGTCGTAGACAGCTCTAGTCAAGGCCAAACGCACGTACGCGCTGTCCCCCGCGTTTTAACCGCCAAGGGGATTACTCCCTAGTCTCCAGGCACGTGTCAGATATATACATCCTGTGAT
# DNA 2: ATCACAGGATGTATATATCTGACACGTGCCTGGAGACTAGGGAGTAATCCCCTTGGCGGTTAAAACGCGGGGGACAGCGCGTACGTGCGTTTGGCCTTGACTAGAGCTGTCTACGACCAATTGAGCGGCCTCGGCACCGGGATTCTCCAGGAT
# modifications: reconstituted with mouse histones H2A, H2B, H3.3 and H4
# B8: 53 (nucleosome)
# DNA 1: ATCCTGGAGAATCCCGGTGCCGAGGCCGCTCAATTGGTCGTAGACAGCTCTAGCATCAAGGCCACGCACGTACGCGCTGTCCCCCGCGTTTTAACCGCCAAGGGGATTACTCCCTAGTCTCCAGGCACGTGTCAGATATATACATCCTGTGAT
# DNA 2: ATCACAGGATGTATATATCTGACACGTGCCTGGAGACTAGGGAGTAATCCCCTTGGCGGTTAAAACGCGGGGGACAGCGCGTACGTGCGTGGCCTTGATGCTAGAGCTGTCTACGACCAATTGAGCGGCCTCGGCACCGGGATTCTCCAGGAT
# modifications: reconstituted with mouse histones H2A, H2B, H3.3 and H4
# Biological target: NR5A2 wild type;histone octamer (Homo sapiens;, UniProt O00482;C0HKE1;Q6ZWY9;P84244;P62806 1-541;2-130;2-126;2-136;2-103, |)
# Test: SeEN-seq (EMSA of nucleosome library followed by sequencing); 0.8 uM human NR5A2; 20 mM Tris-HCl pH 7.5, 120 mM NaCl, 1 mM MgCl2, 10 uM ZnCl2, 1 mM DTT, 100 ug/ml BSA, room temperature, 30 min; 0.1 uM nucleosome library; high values mean tight binding
row,Binder,binding signal
1,B1,"1.01 log2 enrichment (bound/unbound, relative to Widom 601)"
2,B2,"0.917 log2 enrichment (bound/unbound, relative to Widom 601)"
3,B3,"1.14 log2 enrichment (bound/unbound, relative to Widom 601)"
4,B4,"0.867 log2 enrichment (bound/unbound, relative to Widom 601)"
5,B5,"0.992 log2 enrichment (bound/unbound, relative to Widom 601)"
6,B6,"2.59 log2 enrichment (bound/unbound, relative to Widom 601)"
7,B7,"0.595 log2 enrichment (bound/unbound, relative to Widom 601)"
8,B8,"1.03 log2 enrichment (bound/unbound, relative to Widom 601)"

# Biological target: mouse Nr5a2 wild type;histone octamer (Mus musculus;, UniProt P45448;C0HKE1;Q6ZWY9;P84244;P62806 1-560;2-130;2-126;2-136;2-103, |)
# Test: SeEN-seq (EMSA of nucleosome library followed by sequencing); 1.2 uM mouse Nr5a2; 20 mM Tris-HCl pH 7.5, 120 mM NaCl, 1 mM MgCl2, 10 uM ZnCl2, 1 mM DTT, 100 ug/ml BSA, room temperature, 30 min; 0.1 uM nucleosome library; high values mean tight binding
row,Binder,binding signal
1,B1,"1.07 log2 enrichment (bound/unbound, relative to Widom 601)"
2,B2,"1.16 log2 enrichment (bound/unbound, relative to Widom 601)"
3,B3,"1.11 log2 enrichment (bound/unbound, relative to Widom 601)"
4,B4,"0.815 log2 enrichment (bound/unbound, relative to Widom 601)"
5,B5,"1.01 log2 enrichment (bound/unbound, relative to Widom 601)"
6,B6,"2.08 log2 enrichment (bound/unbound, relative to Widom 601)"
7,B7,"0.567 log2 enrichment (bound/unbound, relative to Widom 601)"
8,B8,"1.17 log2 enrichment (bound/unbound, relative to Widom 601)"

# Source: PMC11102866, “Nucleosome-bound NR5A2 structure reveals pioneer factor mechanism by DNA minor groove anchor competition”
